Laboratory results taken from publication PMC7862700, “An all-to-all approach to the identification of sequence-specific readers for epigenetic DNA modifications on cytosine”.

Legend:
Assay in all cases: DAPPL (digital affinity profiling via proximity ligation, sequencing); 10 mM Tris-HCl pH 7.5, 50 mM NaCl, 1 mM DTT, 4% glycerol, room temperature, 30 min; GST-TFs on glutathione beads, 16-mer random dsDNA library, 0.1% formaldehyde crosslink after washing; high values mean tight binding
Details in all cases: protein: recombinant; tags: N-terminal GST; dsDNA, one strand shown
[1] = target: T1, ERF (Homo sapiens, UniProt P50548 1-548)
T1 sequence: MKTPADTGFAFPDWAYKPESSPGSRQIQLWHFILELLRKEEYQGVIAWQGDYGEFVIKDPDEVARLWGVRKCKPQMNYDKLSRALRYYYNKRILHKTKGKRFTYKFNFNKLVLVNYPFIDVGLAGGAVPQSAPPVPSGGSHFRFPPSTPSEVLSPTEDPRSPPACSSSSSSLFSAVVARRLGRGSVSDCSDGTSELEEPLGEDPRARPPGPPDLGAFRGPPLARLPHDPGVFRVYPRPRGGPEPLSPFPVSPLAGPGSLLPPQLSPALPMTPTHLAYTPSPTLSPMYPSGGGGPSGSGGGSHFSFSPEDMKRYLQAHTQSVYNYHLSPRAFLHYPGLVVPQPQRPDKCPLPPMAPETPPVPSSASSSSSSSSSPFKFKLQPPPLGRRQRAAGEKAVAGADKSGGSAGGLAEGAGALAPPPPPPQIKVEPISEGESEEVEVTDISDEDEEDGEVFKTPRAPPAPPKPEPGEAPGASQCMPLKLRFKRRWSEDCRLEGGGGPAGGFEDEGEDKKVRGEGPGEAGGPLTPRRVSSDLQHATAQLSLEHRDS
In short: (§1)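 After expression in yeast as GST fusions, human transcription factors were bound to glutathione beads, DNA-barcoded and mixed with a tag-only sample. The pools were incubated with 200 nmole of a 16-mer random double-stranded DNA library in Tris/NaCl/DTT/glycerol buffer (30 min, room temperature), washed and crosslinked with 0.1% formaldehyde. Proximity ligation with BsaI/T4 ligase ran for 1 h at 37 °C, before PCR amplification and sequencing on an Illumina NextSeq500. Binding signal is a hexamer's read frequency for a factor divided by its frequency for the tag-only sample.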

[2] = target: T2, ETV3L (Homo sapiens, UniProt Q6ZN32 1-361)
T2 sequence: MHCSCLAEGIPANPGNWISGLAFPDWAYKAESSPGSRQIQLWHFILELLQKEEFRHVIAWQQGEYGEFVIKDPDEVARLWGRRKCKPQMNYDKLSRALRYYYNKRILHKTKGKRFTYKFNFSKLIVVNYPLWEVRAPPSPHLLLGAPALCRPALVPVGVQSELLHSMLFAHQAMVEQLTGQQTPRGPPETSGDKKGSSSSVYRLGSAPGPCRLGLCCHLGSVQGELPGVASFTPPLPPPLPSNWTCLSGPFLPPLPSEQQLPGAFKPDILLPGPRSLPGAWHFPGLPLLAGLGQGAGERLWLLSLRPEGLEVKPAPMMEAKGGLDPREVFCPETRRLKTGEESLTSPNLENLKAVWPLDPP
In short: as §1

[3] = target: T3, ETS2 (Homo sapiens, UniProt P15036 1-469)
T3 sequence: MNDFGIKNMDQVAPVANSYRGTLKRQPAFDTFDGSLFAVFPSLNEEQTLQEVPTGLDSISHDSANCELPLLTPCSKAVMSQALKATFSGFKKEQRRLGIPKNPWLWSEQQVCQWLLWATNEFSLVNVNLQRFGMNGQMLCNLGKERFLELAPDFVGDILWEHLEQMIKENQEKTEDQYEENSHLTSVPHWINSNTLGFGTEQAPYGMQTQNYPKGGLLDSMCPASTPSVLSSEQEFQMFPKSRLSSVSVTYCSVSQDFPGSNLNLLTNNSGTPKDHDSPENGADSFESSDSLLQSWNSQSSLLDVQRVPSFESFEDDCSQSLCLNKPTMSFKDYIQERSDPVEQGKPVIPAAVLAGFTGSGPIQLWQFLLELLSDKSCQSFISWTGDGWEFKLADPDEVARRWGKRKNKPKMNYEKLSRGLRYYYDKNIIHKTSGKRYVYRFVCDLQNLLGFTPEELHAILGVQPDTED
In short: as §1

[4] = target: T4, SPDEF (Homo sapiens, UniProt O95238 1-335)
T4 sequence: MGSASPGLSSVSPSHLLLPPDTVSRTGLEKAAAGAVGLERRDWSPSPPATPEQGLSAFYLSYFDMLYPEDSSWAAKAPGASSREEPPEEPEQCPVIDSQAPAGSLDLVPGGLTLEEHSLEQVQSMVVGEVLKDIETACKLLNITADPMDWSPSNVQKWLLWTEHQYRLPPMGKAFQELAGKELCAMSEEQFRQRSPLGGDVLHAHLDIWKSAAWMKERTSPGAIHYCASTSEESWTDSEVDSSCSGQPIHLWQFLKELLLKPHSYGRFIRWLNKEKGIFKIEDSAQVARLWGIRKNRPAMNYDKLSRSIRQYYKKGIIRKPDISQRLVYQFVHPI
In short: as §1

[5] = target: T5, ETV7 (Homo sapiens, UniProt Q9Y603 1-341)
T5 sequence: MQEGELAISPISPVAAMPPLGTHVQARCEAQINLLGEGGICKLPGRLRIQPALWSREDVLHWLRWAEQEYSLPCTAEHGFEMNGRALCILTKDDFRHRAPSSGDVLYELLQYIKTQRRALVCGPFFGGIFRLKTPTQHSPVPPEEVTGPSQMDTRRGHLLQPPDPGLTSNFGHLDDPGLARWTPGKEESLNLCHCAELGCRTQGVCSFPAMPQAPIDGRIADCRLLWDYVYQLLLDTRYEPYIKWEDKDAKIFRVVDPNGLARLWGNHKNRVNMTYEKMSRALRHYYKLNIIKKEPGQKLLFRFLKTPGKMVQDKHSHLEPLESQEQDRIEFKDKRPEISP
In short: as §1

[6] = target: T6, ELF5 (Homo sapiens, UniProt Q9UKW6-2 1-255)
T6 sequence: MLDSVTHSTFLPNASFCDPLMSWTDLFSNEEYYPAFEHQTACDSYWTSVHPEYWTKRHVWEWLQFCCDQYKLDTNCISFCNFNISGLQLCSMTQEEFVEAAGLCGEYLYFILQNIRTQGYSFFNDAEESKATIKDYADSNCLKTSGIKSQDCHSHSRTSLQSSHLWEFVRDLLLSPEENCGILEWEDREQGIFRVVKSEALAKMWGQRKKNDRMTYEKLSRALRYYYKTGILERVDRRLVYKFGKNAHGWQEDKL
In short: as §1

[7] = target: T7, ETV3 (Homo sapiens, UniProt P41162-2 1-143)
T7 sequence: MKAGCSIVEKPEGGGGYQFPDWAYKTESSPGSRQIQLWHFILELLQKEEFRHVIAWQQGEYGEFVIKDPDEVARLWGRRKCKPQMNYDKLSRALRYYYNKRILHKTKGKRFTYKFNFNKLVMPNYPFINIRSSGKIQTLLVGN
In short: as §1

[8] = target: ETV6 (Homo sapiens, UniProt P41212 1-452)
In short: as §1

Sequence of ETV6 (P41212 whole entry): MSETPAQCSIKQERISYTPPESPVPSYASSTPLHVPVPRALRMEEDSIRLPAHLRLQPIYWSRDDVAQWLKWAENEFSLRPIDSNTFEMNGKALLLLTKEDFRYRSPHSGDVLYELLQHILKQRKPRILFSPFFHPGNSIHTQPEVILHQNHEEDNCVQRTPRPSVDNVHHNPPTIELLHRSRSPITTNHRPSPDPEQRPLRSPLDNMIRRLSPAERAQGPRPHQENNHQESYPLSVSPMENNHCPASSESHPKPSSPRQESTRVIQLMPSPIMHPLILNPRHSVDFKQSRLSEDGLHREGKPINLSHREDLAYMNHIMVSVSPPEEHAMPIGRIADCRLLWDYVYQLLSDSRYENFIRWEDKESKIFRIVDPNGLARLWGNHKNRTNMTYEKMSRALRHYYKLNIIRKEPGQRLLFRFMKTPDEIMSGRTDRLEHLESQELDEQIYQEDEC

TCTACT
binding signal [1]: 1.42 fold enrichment (6-mer frequency, TF over GST control)
binding signal [2]: 1.51 fold enrichment (6-mer frequency, TF over GST control)
binding signal [3]: 1.41 fold enrichment (6-mer frequency, TF over GST control)
binding signal [4]: 1.42 fold enrichment (6-mer frequency, TF over GST control)
binding signal [5]: 1.32 fold enrichment (6-mer frequency, TF over GST control)
binding signal [6]: 1.37 fold enrichment (6-mer frequency, TF over GST control)
binding signal [7]: 1.2 fold enrichment (6-mer frequency, TF over GST control)
binding signal [8]: 1.41 fold enrichment (6-mer frequency, TF over GST control)

TTTAGC
binding signal [1]: 1.19 fold enrichment (6-mer frequency, TF over GST control)
binding signal [2]: 1.21 fold enrichment (6-mer frequency, TF over GST control)
binding signal [3]: 1.01 fold enrichment (6-mer frequency, TF over GST control)
binding signal [4]: 1.08 fold enrichment (6-mer frequency, TF over GST control)
binding signal [5]: 1.03 fold enrichment (6-mer frequency, TF over GST control)
binding signal [6]: 1 fold enrichment (6-mer frequency, TF over GST control)
binding signal [7]: 1.13 fold enrichment (6-mer frequency, TF over GST control)
binding signal [8]: 1.12 fold enrichment (6-mer frequency, TF over GST control)

ATCTGC
binding signal [1]: 1.31 fold enrichment (6-mer frequency, TF over GST control)
binding signal [2]: 1.4 fold enrichment (6-mer frequency, TF over GST control)
binding signal [3]: 1.37 fold enrichment (6-mer frequency, TF over GST control)
binding signal [4]: 1.36 fold enrichment (6-mer frequency, TF over GST control)
binding signal [5]: 1.38 fold enrichment (6-mer frequency, TF over GST control)
binding signal [6]: 1.31 fold enrichment (6-mer frequency, TF over GST control)
binding signal [7]: 1.36 fold enrichment (6-mer frequency, TF over GST control)
binding signal [8]: 1.29 fold enrichment (6-mer frequency, TF over GST control)

TTTAAG
binding signal [1]: 1.3 fold enrichment (6-mer frequency, TF over GST control)
binding signal [2]: 1.26 fold enrichment (6-mer frequency, TF over GST control)
binding signal [3]: 1.36 fold enrichment (6-mer frequency, TF over GST control)
binding signal [4]: 1.44 fold enrichment (6-mer frequency, TF over GST control)
binding signal [5]: 1.33 fold enrichment (6-mer frequency, TF over GST control)
binding signal [6]: 1.32 fold enrichment (6-mer frequency, TF over GST control)
binding signal [7]: 1.24 fold enrichment (6-mer frequency, TF over GST control)
binding signal [8]: 1.26 fold enrichment (6-mer frequency, TF over GST control)

TTAGCT
binding signal [1]: 1.2 fold enrichment (6-mer frequency, TF over GST control)
binding signal [2]: 1.16 fold enrichment (6-mer frequency, TF over GST control)
binding signal [3]: 1.26 fold enrichment (6-mer frequency, TF over GST control)
binding signal [4]: 1.08 fold enrichment (6-mer frequency, TF over GST control)
binding signal [5]: 1.17 fold enrichment (6-mer frequency, TF over GST control)
binding signal [6]: 1.13 fold enrichment (6-mer frequency, TF over GST control)
binding signal [7]: 1.19 fold enrichment (6-mer frequency, TF over GST control)
binding signal [8]: 1.26 fold enrichment (6-mer frequency, TF over GST control)

CGACTC
binding signal [1]: 1.59 fold enrichment (6-mer frequency, TF over GST control)
binding signal [2]: 1.36 fold enrichment (6-mer frequency, TF over GST control)
binding signal [3]: 1.38 fold enrichment (6-mer frequency, TF over GST control)
binding signal [4]: 1.29 fold enrichment (6-mer frequency, TF over GST control)
binding signal [5]: 1.29 fold enrichment (6-mer frequency, TF over GST control)
binding signal [6]: 1.33 fold enrichment (6-mer frequency, TF over GST control)
binding signal [7]: 1.29 fold enrichment (6-mer frequency, TF over GST control)
binding signal [8]: 1.38 fold enrichment (6-mer frequency, TF over GST control)

AATGCG
binding signal [1]: 1.18 fold enrichment (6-mer frequency, TF over GST control)
binding signal [2]: 1.36 fold enrichment (6-mer frequency, TF over GST control)
binding signal [3]: 1.3 fold enrichment (6-mer frequency, TF over GST control)
binding signal [4]: 1.26 fold enrichment (6-mer frequency, TF over GST control)
binding signal [5]: 1.21 fold enrichment (6-mer frequency, TF over GST control)
binding signal [6]: 1.3 fold enrichment (6-mer frequency, TF over GST control)
binding signal [7]: 1.22 fold enrichment (6-mer frequency, TF over GST control)
binding signal [8]: 1.29 fold enrichment (6-mer frequency, TF over GST control)

AACTAA
binding signal [1]: 1.36 fold enrichment (6-mer frequency, TF over GST control)
binding signal [2]: 1.25 fold enrichment (6-mer frequency, TF over GST control)
binding signal [3]: 1.4 fold enrichment (6-mer frequency, TF over GST control)
binding signal [4]: 1.31 fold enrichment (6-mer frequency, TF over GST control)
binding signal [5]: 1.33 fold enrichment (6-mer frequency, TF over GST control)
binding signal [6]: 1.38 fold enrichment (6-mer frequency, TF over GST control)
binding signal [7]: 1.29 fold enrichment (6-mer frequency, TF over GST control)
binding signal [8]: 1.42 fold enrichment (6-mer frequency, TF over GST control)
